{"source": "PubChem BioAssay (EPA / NIEHS)", "note": "Calls of active or inactive are those of the source. The calls were made as follows: active = hit-call score of the fitted dose curve at least 0.9, where 1 is the maximum; inconclusive = response in the unintended direction; inactive = score below 0.9."}
{"experiment": "Tanguay_ZF_120hpf_ActivityScore_legacy: (Legacy) Oregon State University Tanguay Lab 120 Hour Post-fertilization zebrafish Assay Score for Activity (AID 2283742);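 as to AC50: static exposure from 6 hpf until 120 hpf at 28 °C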", "description": "Tanguay_ZF_120hpf_legacy is a whole embryo, multiplexed endpoint assay using zebrafish larvae exposed for 120 hours post fertilization on a 96-well plate.Tanguay_ZF_120hpf_ActivityScore_legacy is one of one assay component(s) measured or calculated from the Tanguay_ZF_120hpf_legacy assay. It is designed to make measurements of developmental malformations and mortality as detected with brightfield microscopy and combines scoring from 18 other assay components measuring more specific morphologies.Data from the assay component Tanguay_ZF_120hpf_ActivityScore_legacy was analyzed into 1 assay endpoints. This assay endpoint, Tanguay_ZF_120hpf_ActivityScore_legacy, was analyzed in the positive analysis fitting direction relative to DMSO as the negative control and baseline of activity. Using a type of morphology reporter, gain-of-signal activity can be used to understand changes in developmentals as they relate to the whole embryo. To generalize the intended target to other relatable targets, this assay endpoint is annotated to the zebrafish development intended target family, where the subfamily is embryonic morphogenesis and mortality.\nZebrafish husbandry: Tropical 5D wild-type adult zebrafish were housed in at an approximate density of 1000 per 100 gallon tank at the Sinnhuber Aquatic Research Laboratory, Oregon State University, Corvallis, OR. Each tank was kept at standard laboratory conditions of 28C on a 14-h light/10-h dark photoperiod in fish water consisting of reverse osmosis water supplemented with a commercially available salt (Instant Ocean). Spawning funnels were placed into the tanks the night prior, and embryos were collected and staged. To increase bioavailability, the chorion was enzymatically removed using pronase (63.6mg/ml, >/= 3.5U/mg, Sigma-Aldrich: P5147) at 4 hours post fertilization (hpf) using a custom automated dechorionator.Chemical exposures: Six hpf dechorionated embryos were placed 1 embryo per well in a 96-well plate prefilled with 90 ul of EM using automated embryo placement systems (AEPS). Ten microliters of each row of dilution plate 2 was added to 2 exposure plates. The final DMSO concentration used was 0.64% (vol/vol). Thirty-two embryos were also exposed to 5uM trimethyltin chloride (positive control). Plates were sealed to prevent evaporation and foil covered to reduce light exposure and kept in a 28C incubator. Embryos were statically exposed until 120 hpf. At 24 hpf, embryos were assessed for photomotor response using a custom photomotor response analysis tool (PRAT) and for developmental toxicity endpoints (MO24: mortality at 24 hpf, DP: developmental progression, SM: spontaneous movement, and NC: notochord distortion). At 120 hpf, locomotor activity was measured using Viewpoint Zebralab and assessed for 18 endpoints. Zebrafish acquisition and analysis program (ZAAP), a custom program designed to inventory, acquire, and manage zebrafish data, was used to collect developmental endpoints as either present or absent (i.e., binary responses were recorded). If mortality occurred for an embryo (at either 24 or 120 hpf), the non-mortality endpoints were not measured."}
{"compound": "Nc1cc(Cl)cc(C(=O)O)c1Cl", "outcome": "inactive"}
{"compound": "CC(C)(O)c1cnn2c(-c3ccc(F)c(-c4c(F)cccc4C#N)c3)cnc2n1", "outcome": "inactive"}
{"compound": "CN(C)C(=O)Nc1ccc(Cl)cc1", "outcome": "inactive"}
{"compound": "CCNS(=O)(=O)C(F)(F)C(F)(F)C(F)(F)C(F)(F)C(F)(F)C(F)(F)C(F)(F)C(F)(F)F", "AC50": "31.2 µM (active)"}
{"compound": "O=Cc1ccco1", "outcome": "inactive"}
{"compound": "Clc1ccccc1Cl", "outcome": "inactive"}
{"compound": "Nc1ccc(Oc2ccc(N)cc2)cc1", "outcome": "inactive"}
{"compound": "[As]#[In]", "outcome": "inactive"}
{"compound": "CCC(C)c1ccc(O)cc1", "note": "(stereo not given)", "outcome": "inactive"}
{"compound": "CCCCCCCCOC(=O)c1ccc(C(=O)OCCCCCCCC)c(C(=O)OCCCCCCCC)c1", "outcome": "inactive"}
{"compound": "CCN(CC)CCO", "outcome": "inactive"}
{"compound": "c1ccc(C2CO2)cc1", "note": "(stereo not given)", "outcome": "inactive"}
{"compound": "c1ccc(N=Nc2ccccc2)cc1", "outcome": "inactive"}
{"compound": "O=C(O)C1C2CCC(O2)C1C(=O)O", "note": "(stereo not given)", "outcome": "inactive"}
{"compound": "CN(C)c1ccc(C(=O)c2ccc(N(C)C)cc2)cc1", "AC50": "32.1 µM (active)"}
{"compound": "COc1cc(C=O)cc2c1[C@H](COC(N)=O)[C@]1(OC(C)=O)ON2C[C@H]2[C@@H]1N2C(C)=O", "AC50": "23.4 µM (active)"}
{"compound": "CCCCCCCCn1sccc1=O", "AC50": "3.42 µM (active)"}
{"compound": "Cc1ccc([N+](=O)[O-])cc1", "outcome": "inactive"}
{"compound": "Clc1ccc(Cl)c(Cl)c1", "outcome": "inactive"}
{"compound": "CC(C)N(Cc1ccccc1)C(=O)C(C)(C)C", "outcome": "inactive"}
{"compound": "CC(C)COC(=O)c1ccccc1C(=O)OCC(C)C", "outcome": "inactive"}
{"compound": "CC(C)(OOC(C)(C)c1ccccc1)c1ccccc1", "outcome": "inactive"}
{"compound": "C=CCc1ccc2c(c1)OCO2", "outcome": "inactive"}
{"compound": "CCCCOC(=O)c1ccccc1C(=O)OCc1ccccc1", "outcome": "inactive"}
{"compound": "Nc1ccc(Cl)cc1N", "AC50": "44.8 µM (active)"}
{"compound": "C1=Cc2cccc3cccc1c23", "outcome": "inactive"}
{"compound": "O=P(OCCCl)(OCCCl)OCCCl", "outcome": "inactive"}
{"compound": "C[N+](C)(C)CC1CO1", "note": "(stereo not given)", "outcome": "inactive"}
{"compound": "O=C(Oc1ccc(Br)cc1)N1CCN2CCC1CC2", "outcome": "inactive"}
{"compound": "Cc1cc(N=Nc2ccccc2C)ccc1N", "AC50": "33.3 µM (active)"}
{"compound": "CCC12COCN1COC2", "outcome": "inactive"}
{"compound": "ClC1=C(Cl)C2(Cl)C3C(Cl)C=CC3C1(Cl)C2(Cl)Cl", "note": "(stereo not given)", "outcome": "inactive"}
{"compound": "Brc1ccc(Oc2ccccc2)cc1", "outcome": "inactive"}
{"compound": "CN(C)c1ccccc1", "outcome": "inactive"}
{"compound": "[O-][Cl+]O", "outcome": "inactive"}
{"compound": "COC(=O)Nc1nc2ccccc2[nH]1", "outcome": "inactive"}
{"compound": "COP(=S)(OC)SCN1C(=O)c2ccccc2C1=O", "outcome": "inactive"}
{"compound": "Clc1ccc(C(c2ccc(Cl)cc2)C(Cl)Cl)cc1", "outcome": "inactive"}
{"compound": "Cn1cc(-c2ccccc2)c(=O)c(-c2cccc(C(F)(F)F)c2)c1", "outcome": "inactive"}
{"compound": "C[C@]12C=CC3=C4CCC(=O)C=C4CC[C@H]3[C@@H]1CC[C@@H]2O", "AC50": "118 µM (active)"}
